# A selection: hits, their analogues and other compounds. The true share with any hit is near 21%.
# D3 antag: D3 dopamine receptor (human) antagonism | P35462 | 2.5% of 360,000 active | D3R cells, DiscoveRx beta-arrestin luminescence, antagonist mode; stronger effect = lower value | AID 652054 | max response, negative = inhibition, %; in the data active = max response below about -50%; inconclusive = no clear call, values can overlap the other calls
# Target sequence (P35462 whole entry, looked up): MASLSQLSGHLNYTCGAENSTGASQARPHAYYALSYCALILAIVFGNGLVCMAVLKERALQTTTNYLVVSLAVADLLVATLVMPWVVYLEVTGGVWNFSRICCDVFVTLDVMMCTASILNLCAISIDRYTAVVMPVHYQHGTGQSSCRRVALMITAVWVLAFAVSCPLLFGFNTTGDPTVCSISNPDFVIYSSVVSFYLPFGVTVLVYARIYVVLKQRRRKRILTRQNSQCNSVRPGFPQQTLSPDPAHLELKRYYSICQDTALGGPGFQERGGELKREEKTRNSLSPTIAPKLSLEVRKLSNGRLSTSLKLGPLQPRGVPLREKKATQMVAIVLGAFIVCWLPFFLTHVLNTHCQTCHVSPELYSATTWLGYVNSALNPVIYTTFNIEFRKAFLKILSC
#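 Cells expressing the human receptor were seeded at 1500 cells/well, incubated overnight at 37 degrees C in 5% CO2, then exposed to library compounds with dopamine controls for 90 minutes at 37 degrees C before luminescent detection.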
# TDP1 cell CPT: DT40-hTDP1 cell growth loss with CPT; chicken DT40 Tdp1-/-;hTDP1 cells + 20 nM CPT, ATP luminescence, 48 h; Potency, µM (series often up to 46.2 µM), most hits filed as inhibitors; 12% of 420,000 active; also: nearly all actives have a fitted effect of over 55% in size
#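 Chicken DT40 Tdp1-/- cells stably complemented with human TDP1 were seeded at 400 cells/well in medium containing 20 nM camptothecin, exposed to pin-transferred compounds, and grown at 37 °C for at least 48 hr. Viability was read as ATP luminescence.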
# D3 ag: agonists of human D3 dopamine receptor. P35462. D3R DiscoveRx beta-arrestin cells, luminescence, 90 min. max activation, %. 0.58% of 410,000 active; in the data active = max activation above about 30%
#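 Agonist mode: compounds and dopamine controls were applied to plated cells for 90 min at 37 degrees C after an overnight attachment at 1500 cells/well. Luminescent read-out followed 30 - 60 minutes at room temperature with DiscoveRx detection reagent.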
# IL-1B inflam inh: inflammasome signaling inhibition, IL-1 beta readout; THP-1 LPS/ATP IL-1B secretion, AlphaLISA, 16 h; stronger effect = lower value; activity change, % at 57.5 µM; 4.7% of 360,000 active; AID 743279; in the data active = activity change below about -50%; inconclusive = mostly about -30% to -49%
#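 Secreted IL-1B measured by AlphaLISA bead assay after 16 h compound exposure of THP-1 cells; compounds (final up to 57.5 uM) added 1 h before LPS (250 ng/mL) and ATP (1.25 mM) stimulation; lower signal means less secretion.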
# ClpP mod: qHTS Assay for Activators of ClpP; Potency, µM (doses to about 57.5 µM); purified B. subtilis ClpP, FRET peptide cleavage, 20 min; 1.9% of 340,000 active; AID 651965, 2013; active = well fitted falling curve with a large enough effect; inconclusive = small, poorly fitted or top-dose-only effect; inactive = no such curve, though single readings can be large or run the other way; also: the source files actives as falling curves though it sought activators and does not explain the sign; nearly all actives have a fitted effect of over 65% in size
# Target sequence (P80244 whole entry, looked up): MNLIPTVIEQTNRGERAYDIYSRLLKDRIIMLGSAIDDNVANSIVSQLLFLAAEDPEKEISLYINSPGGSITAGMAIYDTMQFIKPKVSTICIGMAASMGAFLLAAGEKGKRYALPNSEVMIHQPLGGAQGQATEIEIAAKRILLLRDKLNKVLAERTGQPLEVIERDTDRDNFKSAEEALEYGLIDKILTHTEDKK
#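 Buffer: 100 mM Tris/HCl pH8, 100 mM KCl, 0.05% low protease BSA, 2.5% glycerol, 0.01% Tween-20. ClpP 10 microg/mL final; 20 min RT; delta FRET normalized to ADEP and DMSO controls.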
# DT40 TDP1 no CPT: qHTS for Inhibitors of human tyrosyl-DNA phosphodiesterase 1 (TDP1): qHTS in cells in absence of CPT; DT40 Tdp1-/- hTDP1 cells, no CPT, ATP luminescence, 48 h; Potency, µM (top dose mostly 46.2 µM), actives largely listed as inhibitors; 15% of 420,000 active; also: nearly all actives have a fitted effect of over 55% in size
#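 Seeded 400 DT40-hTDP1 cells/well (vehicle DMSO, no 20 nM CPT); pinned compounds; ≥48 hr at 37 °C; CellTiter-Glo luminescence as viability measure.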
# A number is an active result; i = inactive; ? = inconclusive; nt = no result shown; [ ] = remark or other dose. Unless noted, calls follow the shape of the dose curve; as a rule, active = well fitted inhibition curve with a large enough effect; inconclusive = small, poorly fitted or top-dose-only effect; inactive = flat fitted curve, though single readings scatter.
SMILES,D3 antag,TDP1 cell CPT,D3 ag,IL-1B inflam inh,ClpP mod,DT40 TDP1 no CPT
O=C(Nc1ccc(-c2nnc(-c3ccco3)o2)cc1)C(c1ccccc1)c1ccccc1,i,9.2µM,i,i,28µM,8.2µM
CCOC(=O)c1nc(-c2ccccc2)sc1C(C)=O,i,i,i,i,i,i
CC1CCCN(C(=O)CN2C(=O)NC(C)(c3ccc4ccccc4c3)C2=O)C1 (stereo not given),i,?,i,i,nt,?
CN1CCN(C(CNC(=O)C(=O)NC2CCCCC2)c2ccc(F)cc2)CC1 (stereo not given),i,i,i,i,i,i
O=C(OC(c1ccccc1)c1nccc2ccccc12)c1cc([N+](=O)[O-])cc([N+](=O)[O-])c1 (stereo not given),i,14.6µM,i,i,i,20.6µM
Cc1ccc(C(C(=O)NC2CCCCC2)N(CC2CCCO2)C(=O)CCCC(=O)Nc2ccccn2)cc1 (stereo not given),i,?,i,i,i,?
O=C(CSc1nnc(CNc2ccc(F)cc2)n1CC1CCCO1)N1CCOCC1 (stereo not given),i,i,i,i,nt,i
Cc1ccc(NC(=O)/C=C/c2ccc([N+](=O)[O-])s2)c(C)c1,?,2.6µM,i,-96,i,3.7µM
CCC(C)c1ccc(NC(=S)Nc2ccc(OC)c(OC)c2)cc1 (stereo not given),?,?,i,i,i,?
CS(=O)(=O)Nc1cccc(-c2nc(NCCN3CCOCC3)c3ccccc3n2)c1,nt,i,nt,nt,nt,?
Cn1c(=O)oc2cc(S(=O)(=O)N3CCCC(C(=O)Nc4nccs4)C3)ccc21 (stereo not given),i,?,i,i,i,21µM
COc1ccccc1CN1CC(C(=O)NCc2ccc(SC)cc2)CCC1=O (stereo not given),i,i,i,i,i,i
Cc1ccc(-c2noc(CCC(=O)N(C)c3ccccc3F)n2)cc1,nt,?,i,nt,i,?
Cc1cc2[nH]c(=O)c(=O)[nH]c2cc1S(=O)(=O)NC1CCCCC1C (stereo not given),i,i,i,i,i,i
O=C(Cn1cccc1)N1CCc2ccccc21,i,i,i,i,i,i
CCn1c(=O)c(C(=O)NCc2ccc(OC)cc2)c(O)c2ccccc21,i,23µM,i,i,i,23µM
OC(COCC(F)(F)C(F)(F)C(F)(F)C(F)F)Cn1c2ccccc2c2ccccc21 (stereo not given),?,13µM,i,-103,i,8.2µM
CCOc1cc(C(=O)NC(C)c2ccncc2)cc(OCC)c1OCC (stereo not given),?,i,i,i,i,i
COc1cc(/C=C(\C#N)C(=O)c2c[nH]c3ccccc23)cc(OC)c1O,i,i,i,i,nt,i
CCCn1c(NC(=S)Nc2ccccc2)nc2ccccc21,i,?,i,i,i,?
COc1ccc(C(=O)NCC(C)(C)SCc2c(C)cc(C)cc2C)cc1,i,23.1µM,i,-72.1,i,15.8µM
CCOCCCn1c(=N)c(C(=O)NCc2ccc3c(c2)OCO3)cc2c(=O)n3cccc(C)c3nc21,i,?,i,-60,i,?
Cc1cccc(C(=O)N2CCOc3ccc(CN(C)Cc4cc(C5CC5)n[nH]4)cc3C2)n1,nt,i[9.04 µM],nt,nt,nt,i
CCN(CC(=O)NCc1ccc(Cl)cc1)C(=O)c1ccc(C#N)cc1,i,21µM,i,i,i,?
Cc1onc(-c2c(Cl)cccc2Cl)c1/C(N)=N/OC(=O)C1CC1,i,i,i,i,i,i
SMILES,D3 antag,TDP1 cell CPT,D3 ag,IL-1B inflam inh,ClpP mod,DT40 TDP1 no CPT
O=c1[nH]c2cc3c(cc2cc1C(c1nnnn1C1CCCCC1)N1CCSCC1)OCCO3 (stereo not given),i,?,i,i,35µM,?
CCn1c2ccccc2c2nnc(SCc3ccc(C(=O)OC)o3)nc21,i,18µM,i,i,i,23µM
CCCC(=O)Nc1sc(Cc2ccccc2)c(C)c1C(N)=O,i,?,i,?,i,23µM
O=C(OCc1ccccc1)N1CCC2CC1c1cc(-c3ccc4c(c3)OCO4)ccc12 (stereo not given),i,15µM,i,i,?,?
CCCCn1nnnc1C(c1cc2ccccc2o1)N1CCN(C/C=C/c2ccccc2)CC1 (stereo not given),-72,21µM,i,i,i,16µM
O=C(Cc1cccs1)NCc1cccc(F)c1,i,i,i,i,i,i
COc1ccccc1N1CCN(S(=O)(=O)CCNC(=O)Cc2ccc(Cl)cc2)CC1,nt,?,i,nt,i,23µM
CCc1nc2ccc(C(=O)Nc3ccc(C(N)=O)cc3)cn2c1N(C)CCC(C)C,i,18µM,i,i,i,23µM
Cc1ccc(-c2csc(Nc3ccccn3)n2)cc1,i,?,i,-77,nt,?
CCOc1ccc(C(=O)NC(C(=O)NCCc2ccc(OC(F)F)cc2)C(C)C)cc1 (stereo not given),i,i,i,i,nt,i
CC(NC(=O)CCl)c1ccccc1Br (stereo not given),i,?,i,-96,nt,15µM
N#Cc1nc(-c2cccs2)oc1NCc1ccccc1,i,i,i,i,i,i
CCOC(=O)c1c(-c2ccc(OC)cc2)csc1NC(=O)C1CCCO1 (stereo not given),i,?,i,i,i,?
COc1ccc(N2CCN(Cc3nc4scc(-c5cccs5)c4c(=O)[nH]3)CC2)cc1,i,i,i,-69,nt,?
Cc1c(Cl)cccc1NC(=O)CSC(N)=O,i,21µM,i,-92,nt,16µM
O=C1C=C(c2ccc(-c3ccccc3)c(F)c2)C[C@@H](c2ccc(Cl)cc2)C1,i,21µM,i,i,i,?
O=C(Cc1csc(-c2ccc(F)cc2)n1)Nc1cccc(S(=O)(=O)NC2=NCCC2)c1,i,i,i,i,i,i
O=C(CCN1CCN(c2ccccn2)CC1)Nc1ccc(F)cc1,?,i,i,i,i,i
COc1ccc(-c2nc3ccc(Br)cn3c2Cc2cccc(F)c2)cc1OC,i,?,i,i,i,?
O=C(c1ccc(F)cc1)C1CCN(Cc2ccccc2)CC1,-86,i,i,i,i,?

# Assay outcomes (PubChem)
